Data reported in PubChem BioAssay AID504332 (National Center for Advancing Translational Sciences (NCATS), 2011).
About 31,000 (8.9%) of roughly 350,000 compounds were called active. Roughly 15% stayed inconclusive and do not appear here. The entries come from a sample that favours actives as a whole. Unmarked numbers belong to inactive results. Calls follow the shape of the dose curve; as a rule, active = well fitted inhibition curve with a large enough effect; inconclusive = small, poorly fitted or top-dose-only effect; inactive = no such curve, though single readings can be large or run the other way.

molecular target: Histone-lysine N-methyltransferase EHMT2 (Homo sapiens) (UniProt Q96KQ7); test: qHTS Assay for Inhibitors of Histone Lysine Methyltransferase G9a; settings: G9a H3K9 monomethylation, AlphaScreen, 2 h; series mostly up to 59 µM; activity, negative = inhibition: at the top concentration; also: nearly all actives have a fitted effect of over 75% in size
Sequence (Q96KQ7 913-1193 limits assumed): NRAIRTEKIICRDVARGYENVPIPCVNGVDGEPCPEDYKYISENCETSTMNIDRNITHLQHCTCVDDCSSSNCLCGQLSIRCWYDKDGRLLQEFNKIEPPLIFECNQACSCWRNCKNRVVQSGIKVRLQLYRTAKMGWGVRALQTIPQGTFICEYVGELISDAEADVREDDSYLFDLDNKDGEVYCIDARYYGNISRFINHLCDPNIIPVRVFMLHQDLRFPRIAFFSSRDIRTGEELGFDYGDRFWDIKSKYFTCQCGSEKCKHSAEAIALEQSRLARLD
Procedure, shortened: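 G9a (20 nM) preincubated 15 min RT with compounds, then 500 nM biotinylated H3K9 peptide and 20 uM SAM added; 2 h RT reaction. Monomethyl-H3K9 product detected by AlphaScreen with anti-H3K9me1 antibody, streptavidin donor and anti-rabbit IgG acceptor beads.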
% is scaled to controls: 0 for no effect and ±100 for the full control effect; potency is read from the fitted curve at half-maximal effect.

SMILES | activity, negative = inhibition | Potency
COc1ccc(CNC(=O)Cn2nnc(-c3ccc(S(C)(=O)=O)cc3)n2)cc1 | -16.3% (inactive) | –
O=C(NCCS(=O)(=O)N1CCN(c2ccc(F)cc2)CC1)c1ccc2c(c1)OCO2 | -0.16% [at 102 µM] (inactive) | –
CCN(CC)c1ccc(NC(=O)CN2C(=O)c3cccnc3Oc3ccc(Cl)cc32)c(C)c1 | – | 2.82 µM (active)
CCCNC(=O)CCn1cc(-c2ccc(OC)cc2)nc1CCN | -5.65% [at 2.33 µM] (inactive) | –
OCC[C@H]1C[C@H](O)[C@@H](O)[C@]2(Cc3ccccc3CO2)O1 | 12.3% [at 2.33 µM] | –
COc1cccc(C2=CC(=O)C[C@H](c3ccc(F)cc3)C2)c1OC | -9.38% [at 0.501 µM] | –
CC(C)(C)n1ncc2c(=O)n(Cc3c(Cl)cccc3Br)cnc21 | -12.6% [at 2.33 µM] (inactive) | –
O=C(CN1CCN(S(=O)(=O)c2ccc(Cl)s2)CC1)N1CCCCC1 | 18.1% [at 2.33 µM] | –
O=C(/C=C/c1ccc(Cl)cc1Cl)NCc1ccco1 | 2.18% [at 0.501 µM] | –
COc1ccc2c(c1)c(=O)c(S(=O)(=O)c1ccc(F)cc1)cn2CC(=O)Nc1ccc(C)cc1C | -0.892% (inactive) | –
O=C(Nc1cc2c3c(c1)C1CCCC1CN3CC1CCCC21)c1ccc([N+](=O)[O-])cc1 (stereo unspecified) | – | 10 µM (active)
Cc1csc2nc(O)c(C(=O)NCCN3CCOCC3)c(=O)n12 | -4.7% [at 102 µM] (inactive) | –
NS(=O)(=O)c1ccc(NC(=O)C(=O)Nc2ccc3nc4n(c(=O)c3c2)CCCCC4)cc1 | -25.2% (inactive) | –
CCCn1c(C)cc(-c2csc(NC(=O)CCc3nc4ccccc4c(=O)[nH]3)n2)c1C | – | 25.1 µM (active)
O=C(CCNC(=O)c1ccccc1)Nc1nc2ccccc2s1 | -6.33% [at 0.501 µM] (inactive) | –
CCC(C(=O)Nc1cccc(Cl)c1C)n1nc(-c2ccc(C)cc2)ccc1=O (stereo unspecified) | -3.11% (inactive) | –
Oc1ccc(-c2[nH]ncc2-c2nc3ccccc3s2)c(O)c1 | -10.1% [at 102 µM] | –
COc1cc2c(cc1OC)C(c1ccc(C)o1)CC(=O)N2 (stereo unspecified) | – | 20 µM (active)
O=C1c2ccccc2NC(c2ccc(-c3cccc(Cl)c3)o2)N1O (stereo unspecified) | 25.2% [at 12.7 µM] | –
CC(C)Oc1ccc(S(=O)(=O)N2CCOCC2)cc1NC(=O)C1CCCC1 | -4.09% (inactive) | –
S=c1ccc2ccccc2[nH]1 | – | 4.47 µM (active)
CCOC(=O)c1cc(C(C)C)sc1NC(=O)COC(=O)c1nccnc1N | -18.5% [at 0.501 µM] | –
CC1CCN(c2ccc([N+](=O)[O-])c(SCCO)c2)CC1 | -14.6% (inactive) | –

SMILES | activity, negative = inhibition | Potency
CC(OC(=O)CN1C(=O)c2ccccc2C1=O)C(=O)c1ccccc1 (stereo unspecified) | 12.8% [at 12.7 µM] (inactive) | –
CCc1ccccc1NC(=O)c1ccc(F)c(S(=O)(=O)NC2CCCCCC2)c1 | -9.97% (inactive) | –
CN(CC(=O)Nc1ccc(F)cc1)C(=O)c1ccc(-c2ccc(Cl)cc2)o1 | – | 79.4 µM (active)
COc1ccc(OCC(=O)NCCc2ccc(S(N)(=O)=O)cc2)cc1 | -7.3% (inactive) | –
COc1cc(/C=C2\SC(=O)NC2=O)ccc1OCc1ccc(Cl)nc1 | 21.1% [at 2.33 µM] | –
Cc1ccc(C(=O)c2c(NC(=O)c3ccncc3)sc3c2CCCC3)cc1 | – | 15.8 µM (active)
Cc1c(C)c(C)c2[nH]c(=S)[nH]c2c1C | – | 1.12 µM (active)
Cc1cc(C)cc(Nc2ncnc3onc(-c4ccc(F)cc4)c23)c1 | -3.93% (inactive) | –
CCCc1cc(=O)[nH]c2nnc(SCC(=O)Nc3nnc(SCC)s3)n12 | -30.1% [at 102 µM] (inactive) | –
CN1CCN(CCC(=O)N/N=C/C=C2\N(C)c3ccccc3C2(C)C)CC1 | – | 31.6 µM (active)
CCOc1ccc(CN2CCN(Cc3ccon3)CC2CCO)cc1 (stereo unspecified) | -37.7% [at 102 µM] | –
Cc1csc(SCC(=O)Nc2sccc2C#N)n1 | 2.21% [at 102 µM] | –
Cc1ccc(S(=O)(=O)N2CCN(C(=O)c3ccc(-n4cncn4)c([N+](=O)[O-])c3)CC2)cc1 | -0.498% [at 12.7 µM] (inactive) | –
Cn1c(=N)n(CC(O)c2ccccc2)c2ccccc21 (stereo unspecified) | 9.45% (inactive) | –
Cn1ccsc1=NC(=O)c1cc(S(=O)(=O)N2CCOCC2)ccc1Cl | 2.99% [at 102 µM] (inactive) | –
COc1ccccc1-c1oc2ccccc2c1C#CCCCCO | 7.94% [at 0.501 µM] (inactive) | –
COc1ccc(Nc2nc(Cl)nc(NCc3ccco3)n2)cc1 | 8.73% (inactive) | –
CCOCCCNC(=O)c1c(NC(=O)Cc2coc3c(C)c(C)ccc23)sc2c1CCC2 | -3.27% (inactive) | –
Cc1ccc(-c2nn(CCC(=O)Nc3ccc(OC(F)(F)F)cc3)c(=O)c3ccccc23)cc1 | 1.21% (inactive) | –
O=C1c2ccccc2C(=O)N1CCC#Cc1ccc2cc(C3(O)CCCCC3)oc(=O)c2c1 | 1.05% [at 0.501 µM] | –
CCn1c(SCC(=O)Nc2nccs2)nnc1-c1ccncc1 | -2.99% [at 12.7 µM] (inactive) | –
Cc1ccc(CN(C(=O)c2ccccc2[N+](=O)[O-])c2ccccn2)cc1 | -8.14% (inactive) | –
CN(c1ccccc1)S(=O)(=O)c1cccc(NC(=O)Cc2ccc(Cl)cc2)c1 | -10.8% [at 12.7 µM] | –
